RGS7-Gao: modulates binding of RGS7 to human Galphao. P09471. 0.35% of 220,000 active. Multiplexed bead flow cytometry; actives lie on both sides. binding response (% of control), % at 10 µM; in the data active = binding response below about 49% or above about 150%; inconclusive = no clear call, values can overlap the other calls; inactive = in between;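 note: fluorescent Galphao held in activated GDP-AlF4 state binding bead-coupled RGS7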
RGS8-Gao: regulators of human RGS8-Galphao interaction; P09471; multiplexed bead flow cytometry, RGS8-Galphao binding; actives lie on both sides; response (percent of control binding), % at 10 µM; 0.34% of 220,000 active; AID 1423; in the data active = response below about 60% or above about 140%; inactive = in between;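 note: Galphao activated as the GDP aluminium fluoride complex binding bead-coupled RGS8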
GSH bead fluor: GSH bead compound fluorescence profile. GSH beads flow cytometry, compound fluorescence 488/530 nm; stronger effect = higher value. AID 1776. 0.25% of 190,000 active. fluorescence (KMESF) at 10 µM; in the data active = fluorescence above about 89;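 note: glutathione beads carrying GST-tagged Bcl family fusion proteins plus one bare bead set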
RGS4-Gao reg: human RGS4-Galphao interaction regulation; Multiplexed bead flow cytometry, RGS4-Galphao binding; actives lie on both sides; binding response (% of control), % at 10 µM; 0.33% of 220,000 active; in the data active = binding response below about 49% or above about 150%; inactive = in between;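 note: fluorescent Galphao activated with aluminum fluoride binding bead-coupled RGS4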
RGS16-Gao: RGS16-Galphao interaction regulator (human) | O15492+P09471 | bead-based flow cytometry RGS16-Galphao binding, fluorescence; actives lie on both sides | binding response (% of control), % at 10 µM | 0.38% of 220,000 active | AID 1441;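 note: Galphao activated by GDP with aluminum fluoride before binding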
Target sequence (O15492 whole entry, looked up): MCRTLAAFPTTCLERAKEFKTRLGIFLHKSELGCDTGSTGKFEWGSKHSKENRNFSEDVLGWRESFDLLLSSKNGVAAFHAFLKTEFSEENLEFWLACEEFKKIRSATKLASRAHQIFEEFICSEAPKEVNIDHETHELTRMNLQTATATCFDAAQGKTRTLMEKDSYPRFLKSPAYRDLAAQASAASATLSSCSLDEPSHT
Target sequence (P09471 whole entry, looked up): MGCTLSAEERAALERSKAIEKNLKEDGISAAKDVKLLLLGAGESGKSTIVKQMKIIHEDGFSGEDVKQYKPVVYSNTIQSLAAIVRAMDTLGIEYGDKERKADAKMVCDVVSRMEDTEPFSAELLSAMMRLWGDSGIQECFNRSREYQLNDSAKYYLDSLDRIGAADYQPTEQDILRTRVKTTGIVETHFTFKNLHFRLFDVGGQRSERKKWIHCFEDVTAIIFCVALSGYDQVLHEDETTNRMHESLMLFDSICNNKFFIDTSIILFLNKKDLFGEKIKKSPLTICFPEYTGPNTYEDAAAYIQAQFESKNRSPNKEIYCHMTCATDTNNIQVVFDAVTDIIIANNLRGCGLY
Avidin bead fluor: avidin bead compound fluorescence profile | 0.38% of 220,000 active | fluorescence (KMESF) at 10 µM | AID 1775 | Avidin beads, compound fluorescence 488/530 nm, flow cytometry; stronger effect = higher value; in the data active = fluorescence above about 47
RGS-Gao: RGS4-Galphao interaction regulator (human); 99% of 1,600 active; multiplexed bead flow cytometry, RGS–Galpha-o binding; AID 1504; RGS4–Galpha-o binding response, % at 10 µM; shares compounds with RGS16-Gao;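 note: fluorescently labeled Galpha-o bound to GDP with aluminium fluoride binding biotinylated RGS beads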
Avidin counter: counter-screen: compounds disrupting biotin binding to avidin beads | shares compounds with RGS16-Gao | streptavidin beads, fluorescein-biotin binding, flow cytometry | inhibition, % at 10 µM | 1,700 tested, under 10 active;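 active = inhibition above 50%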;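 note: median green fluorescence of gated singlet beads compared with DMSO control wells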
RGS8-Gao single: confirmation of regulators of human RGS8-Galphao interaction; shares compounds with RGS16-Gao; bead-based flow cytometry RGS8-Galphao binding, fluorescence; actives lie on both sides; binding response (% of control), % at 10 µM; AID 1836; 3% of 1,700 active; in the data active = binding response below about 72% or above about 130%; inactive = in between;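 note: Galphao activated as GDP AlF4 complex before binding bead RGS8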
RGS7-Gao confirm: RGS7-Galphao interaction regulation, single point confirmation. shares compounds with RGS16-Gao. bead-based flow cytometry RGS7-Galphao binding; actives lie on both sides. response (percent of control binding), % at 10 µM. 7.8% of 1,700 active; in the data active = response below about 75% or above about 130%; inactive = in between;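 note: fluorescent Galphao activated with GDP and aluminum fluoride binding bead-coupled RGS7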
RGS16-Gao conf: RGS16-Galphao interaction regulation, single point confirmation. response (% of control binding), % at 10 µM. 4% of 1,700 active. shares compounds with RGS16-Gao. bead-based flow cytometry, RGS16-Galphao binding; actives lie on both sides; in the data active = response below about 74% or above about 130%; inactive = in between;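 note: Galphao activated as the GDP aluminium fluoride complex binding bead-coupled RGS16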
RGS4-Gao single: confirmation of regulators of human RGS4-Galphao interaction; shares compounds with RGS16-Gao; RGS4-Galphao binding, multiplexed bead flow cytometry; actives lie on both sides; binding response (% of control), % at 10 µM; 4% of 1,700 active; AID 1840; in the data active = binding response below about 74% or above about 130%; inactive = in between
RGS19-Gao single: RGS19-Galphao interaction regulation, single point confirmation; shares compounds with RGS16-Gao; bead-based flow cytometry RGS19-Galphao binding; actives lie on both sides; response (percent of control binding), % at 10 µM; 5% of 1,700 active; in the data active = response below about 50% or above about 160%; inactive = in between
Numbers stand for hits; . = inactive; ? = inconclusive; / = no result shown; [ ] = remark or other dose. Most compounds without a hit are left out; they make up all but 1.2% or so of the library. Unless noted, the rule behind the calls is not given here.

SMILES | RGS7-Gao | RGS8-Gao | GSH bead fluor | RGS4-Gao reg | RGS16-Gao | Avidin bead fluor | Avidin counter | RGS8-Gao single | RGS7-Gao confirm | RGS16-Gao conf | RGS4-Gao single | RGS19-Gao single | others
CSc1nncc(/C(C)=N/O)n1 | . | . | . | . | . | . | / | / | / | / | / | /
Cc1nn(Cc2ccc(F)cc2)c2sc(C(=O)Nc3ccccc3N3CCOCC3)cc12 | . | . | . | . | 15 | . | . | . | . | . | . | . | RGS-Gao=89
N#CC1=C(N)OC2=C(CC/C2=C\c2ccccc2Cl)C1c1ccccc1Cl (stereo not given) | . | . | . | . | . | . | / | / | / | / | / | /
CCOc1ccc(CCNC(=O)C(C)n2nc(C)n3c(cc4occc43)c2=O)cc1OCC (stereo not given) | . | . | . | . | . | . | / | / | / | / | / | /
O=C(COC(=O)/C=C/c1ccccc1)NCC1CCCO1 (stereo not given) | . | . | . | . | . | . | / | / | / | / | / | /
Cc1sc2ncn(CC(=O)Nc3cccc(S(N)(=O)=O)c3)c(=O)c2c1-c1ccccc1 | ? | . | / | . | . | . | / | / | / | / | / | /
CCn1c(SCC(=O)Nc2nc3ccc(C)cc3s2)nc2c(c1=O)SC(C)C2 (stereo not given) | 158[activator] | . | . | . | . | 117 | / | / | / | / | / | / | RGS-Gao=112
CCn1cc(CCC(=O)O)c(C)n1 | . | 146[activator] | . | . | . | . | . | . | . | . | . | . | RGS-Gao=142
COC(=O)[C@H](CCSC)NC(=O)Nc1cccc(Br)c1 | ? | . | / | . | . | . | / | / | / | / | / | /
O=C(/C=C/NNC(=O)c1ccccc1)c1ccc([N+](=O)[O-])cc1 | . | . | . | . | . | . | / | / | / | / | / | /
S=C(Nc1ccccc1Cl)N1CCN(Cc2ccccc2)CC1 | . | . | . | . | . | . | / | / | / | / | / | /
COc1ccccc1-n1c(-c2cn(C)nc2C)n[nH]c1=S | . | . | . | . | 13 | . | . | . | . | . | . | . | RGS-Gao=93
CCCSc1nnc2c(n1)OC(c1cccn1C)N(C(C)=O)c1ccccc1-2 (stereo not given) | . | . | . | . | . | . | / | / | / | / | / | /
Cc1cc(C)cc(C(=O)OCC(=O)NCc2cccs2)c1 | . | . | . | . | 175.7[activator] | . | . | . | . | . | . | . | RGS-Gao=109.8
O=C(CCCc1nc2ccccc2s1)NCc1cccnc1 | . | . | . | . | . | . | / | / | / | / | / | /
CCOc1ccc(CCNC(=O)c2cc3ccccn3n2)cc1OCC | . | . | . | . | . | . | / | / | / | / | / | /
O=C(NC1=NCCS1)c1sc2ccccc2c1Cl | / | / | . | / | . | / | . | . | . | . | . | .
Cc1cccc(C)c1NC(=O)C(=O)c1cn(C)c2ccccc12 | . | . | . | . | . | . | / | / | / | / | / | /
Cc1ccc(NC(=O)C2CCCN2C(=O)OC(C)(C)C)cc1C (stereo not given) | ? | . | / | . | . | . | / | / | / | / | / | /
COc1ccc(CC2CCOC2=O)cc1 (stereo not given) | . | . | . | . | -31 | . | . | . | . | . | . | . | RGS-Gao=94
Cc1ccc(CNC(=O)Cn2cccc2C(=O)c2ccccc2)cc1 | . | / | . | . | / | / | . | . | . | . | . | .

Compound activity from PubChem.
